Experiment [1] is described as follows: antimalarial activity against Dd2 strain (AID 2302;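 active = growth inhibition above 50% at the single 2 µM test dose, taken to imply half-maximal potency below 2 µM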;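 also: 0% = DMSO untreated growth and 100% = chloroquine plus artemisinin killed control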). The conditions noted are these: P. falciparum Dd2 in RBCs, LDH growth readout, 72 h; at 2 µM; stronger effect = higher value.
A short description of experiment [2]: human hepatoma cell viability loss – ATP luminescence, cytotoxicity control for P. falciparum antimalarial project, primary screen (AID 2303;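 active = inhibition above 50%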;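 also: 0% = DMSO wells and 100% = digitonin-killed cells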). The conditions noted are these: HepG2 viability, 24-48 h, at 10 µM, stronger effect = higher value.
The target in experiment [3] is L-lactate dehydrogenase (Plasmodium falciparum (isolate CDC / Honduras)) (UniProt Q27743). Nature of the experiment: PfLDH activity inhibition – cell lysate, 3D7 strain, counter-screen for P. falciparum growth inhibition project (AID 2304).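 Also: 0% = vehicle and 100% = reference inhibitor.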 The following applies: P. falciparum 3D7 crude extract, LDH APAD/NBT absorbance; at 2 µM; stronger effect = higher value.
Sequence of L-lactate dehydrogenase (Plasmodium falciparum (isolate CDC / Honduras)) (Q27743 whole entry, looked up): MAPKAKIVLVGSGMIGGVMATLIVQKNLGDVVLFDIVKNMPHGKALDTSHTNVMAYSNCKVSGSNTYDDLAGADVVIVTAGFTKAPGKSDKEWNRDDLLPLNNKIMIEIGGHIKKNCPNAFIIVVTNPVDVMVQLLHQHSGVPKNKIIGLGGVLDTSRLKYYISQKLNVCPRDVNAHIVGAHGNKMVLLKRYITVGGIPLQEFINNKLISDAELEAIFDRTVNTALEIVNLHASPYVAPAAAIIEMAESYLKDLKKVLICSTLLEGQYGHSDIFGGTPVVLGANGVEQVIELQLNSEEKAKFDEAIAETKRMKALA
Experiment [4] is described as follows: inhibition of 3D7 malaria parasite growth – strain 3D7 (AID 2306).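 Also: 0% = DMSO wells and 100% = chloroquine plus artemisinin control wells.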 The following applies: P. falciparum 3D7 erythrocytic growth, LDH absorbance, 72 h; at 2 µM; stronger effect = higher value.
Experiment [5] deals with Calcium-dependent protein kinase 1 (Plasmodium falciparum (isolate 3D7)) (UniProt P62344). Nature of the experiment: PfCDPK1 kinase inhibitors, biochemical, TCAMS library (AID 1159585; cut-off not given, nearly all actives have IC50 up to about 0.98 µM;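 also: inhibitors leave more ATP so luminescence rises with inhibition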). The following applies: recombinant PfCDPK1, Kinase-Glo ATP depletion luminescence. (In Kinase-Glo more light means more ATP remaining.)
Sequence of Calcium-dependent protein kinase 1 (Plasmodium falciparum (isolate 3D7)) (P62344 whole entry, looked up): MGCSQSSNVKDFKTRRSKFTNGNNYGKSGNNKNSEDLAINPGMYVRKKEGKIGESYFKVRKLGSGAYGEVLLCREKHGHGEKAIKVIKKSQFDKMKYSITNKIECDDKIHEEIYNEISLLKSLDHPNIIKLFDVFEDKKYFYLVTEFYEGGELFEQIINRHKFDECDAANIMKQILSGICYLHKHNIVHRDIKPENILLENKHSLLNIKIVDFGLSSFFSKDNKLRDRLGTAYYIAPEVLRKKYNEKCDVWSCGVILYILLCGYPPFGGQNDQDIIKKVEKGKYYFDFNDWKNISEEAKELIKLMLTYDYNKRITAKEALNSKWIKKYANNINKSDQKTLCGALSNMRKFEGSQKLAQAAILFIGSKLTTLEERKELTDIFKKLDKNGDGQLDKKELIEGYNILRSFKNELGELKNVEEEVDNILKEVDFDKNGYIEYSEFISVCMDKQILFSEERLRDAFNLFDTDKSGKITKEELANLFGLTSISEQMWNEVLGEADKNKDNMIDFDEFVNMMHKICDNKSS
In experiment [6] the target is Plasmodium falciparum protein kinase 6 (PK6, PF3D7_1337100) (UniProt Q8IDW1). Briefly: PfPK6 kinase inhibitors, biochemical, TCAMS library (AID 1159586). The following applies: recombinant PfPK6, Kinase-Glo ATP depletion luminescence.
Sequence of Plasmodium falciparum protein kinase 6 (PK6, PF3D7_1337100) (Q8IDW1 1-305): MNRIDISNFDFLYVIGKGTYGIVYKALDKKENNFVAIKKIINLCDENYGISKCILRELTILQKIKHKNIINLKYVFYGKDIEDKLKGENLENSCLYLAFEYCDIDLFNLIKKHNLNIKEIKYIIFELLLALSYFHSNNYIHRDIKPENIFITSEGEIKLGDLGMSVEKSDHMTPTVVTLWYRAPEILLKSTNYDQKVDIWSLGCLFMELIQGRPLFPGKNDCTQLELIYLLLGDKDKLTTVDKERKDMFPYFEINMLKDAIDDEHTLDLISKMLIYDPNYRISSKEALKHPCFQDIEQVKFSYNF
For experiment [7], the target named is Protein kinase 7 (PK7), Plasmodium falciparum 3D7 (PF3D7_0213400) (UniProt Q7YTF7). Nature of the experiment: inhibition of Plasmodium PK7 catalytic activity – biochemical, TCAMS antimalarial set, Kinase-Glo luminescence (AID 1159587). The following applies: recombinant PfPK7, Kinase-Glo ATP depletion luminescence.
Sequence of Protein kinase 7 (PK7), Plasmodium falciparum 3D7 (PF3D7_0213400) (Q7YTF7 1-343): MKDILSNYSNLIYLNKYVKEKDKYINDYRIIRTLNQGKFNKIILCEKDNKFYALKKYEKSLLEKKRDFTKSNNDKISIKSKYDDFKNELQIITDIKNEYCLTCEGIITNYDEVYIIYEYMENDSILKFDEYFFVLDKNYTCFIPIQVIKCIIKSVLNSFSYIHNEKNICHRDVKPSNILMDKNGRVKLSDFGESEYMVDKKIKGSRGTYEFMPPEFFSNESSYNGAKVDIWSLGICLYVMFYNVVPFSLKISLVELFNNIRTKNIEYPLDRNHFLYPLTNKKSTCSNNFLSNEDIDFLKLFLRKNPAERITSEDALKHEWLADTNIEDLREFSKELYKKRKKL
Experiment [8] concerns the target Calcium-dependent protein kinase 4 (Plasmodium falciparum (isolate 3D7)) (UniProt Q8IBS5). Nature of the experiment: PfCDPK4 kinase inhibitors, biochemical, TCAMS library (AID 1159588; cut-off not given, nearly all actives have IC50 up to about 0.91 µM). The following applies: recombinant PfCDPK4, Kinase-Glo ATP depletion luminescence.

Several values for one entry are separate records, joined by “and”; a condition that tells them apart may be missing. Equal values may be shown once. For some assays here: Results with a measured potency or affinity are listed apart. A structure can be active in one record and inactive in another. Activity calls are given as the source filed them. Unless noted, no rule for the calls is given here.

Sequence of Calcium-dependent protein kinase 4 (Plasmodium falciparum (isolate 3D7)) (Q8IBS5 whole entry, looked up): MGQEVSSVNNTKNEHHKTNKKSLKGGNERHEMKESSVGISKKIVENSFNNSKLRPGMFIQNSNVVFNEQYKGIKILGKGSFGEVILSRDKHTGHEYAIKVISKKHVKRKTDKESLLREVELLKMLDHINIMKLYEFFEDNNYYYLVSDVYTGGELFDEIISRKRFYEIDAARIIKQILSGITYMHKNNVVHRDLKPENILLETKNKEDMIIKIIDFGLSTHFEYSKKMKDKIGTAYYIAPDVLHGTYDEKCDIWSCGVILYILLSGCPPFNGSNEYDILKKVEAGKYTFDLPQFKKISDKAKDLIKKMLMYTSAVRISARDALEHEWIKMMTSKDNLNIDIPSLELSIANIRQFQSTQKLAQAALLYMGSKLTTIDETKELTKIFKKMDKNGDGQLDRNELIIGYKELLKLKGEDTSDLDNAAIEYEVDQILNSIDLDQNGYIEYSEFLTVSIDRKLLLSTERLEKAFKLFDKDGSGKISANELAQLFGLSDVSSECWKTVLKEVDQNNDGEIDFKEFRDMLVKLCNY

As to `NC1=NC(c2ccccc2)(c2ccccc2)C(=O)N1C1CCCCC1`, the growth inhibition in experiment [1] was 87% (active); in experiment [4], 100% (active). The inhibition (usually the relative decrease from the control value, in per cent) in experiment [2] is 13% (inactive); in experiment [3], 0% (inactive). Also, the result in experiment [5], in experiment [6], in experiment [7] and in experiment [8] was inactive.
Consider `CC1(CCc2ccccc2)N=C(N)N=C(N)C1c1ccc(Cl)c(Cl)c1` (configuration not stated), for which the growth inhibition in experiment [1] is 39% (inactive); in experiment [4], 98% (active). Besides, the inhibition is 19% (inactive) in experiment [2] and -8% (inactive) in experiment [3]. Also, the result in experiment [5], in experiment [6], in experiment [7] and in experiment [8] was inactive.
Regarding `CNCCNCc1ccc(-c2cccc(-c3nc4ccc(C(F)(F)F)cc4[nH]3)c2)cc1`, the figures for the growth inhibition in experiment [1] and in experiment [4] were 77% (active) and 98% (active), respectively. Moreover, the values for the inhibition in experiment [2] and in experiment [3] were 27% (inactive) and 1% (inactive), respectively. Moreover, the outcome in experiment [5], in experiment [6], in experiment [7] and in experiment [8] was inactive.
On to `O=C(Nc1ccncc1)c1cn(-c2ccccc2)nc1-c1cccs1`, for which the growth inhibition in experiment [1] is 10% (inactive); in experiment [4] it was 98% (active). Further, the inhibition in experiment [2] is 7% (inactive); in experiment [3], 4% (inactive). The outcome in experiment [5], in experiment [6], in experiment [7] and in experiment [8] was inactive.
For the compound `COc1ccc2ncc(F)c(CCN3CC[C@H](NCc4cc5c(s4)CCCN5)[C@H](O)C3)c2n1`, the growth inhibition is 16% (inactive) in experiment [1] and 96% (active) in experiment [4]. Also, the inhibition in experiment [2] was 2% (inactive); in experiment [3], 0% (inactive). The result in experiment [5], in experiment [6], in experiment [7] and in experiment [8] was inactive.
In the case of `CCN(CC)c1cc(C)c2cc(NC(=O)c3cc(=O)c4ccccc4o3)ccc2n1`, the figures for the growth inhibition in experiment [1] and in experiment [4] were 67% (active) and 97% (active), respectively. Besides, the inhibition was 14% (inactive) in experiment [2] and 1% (inactive) in experiment [3]. Moreover, the outcome in experiment [5], in experiment [6], in experiment [7] and in experiment [8] was inactive.
Consider `CC(C)C1CCc2nc(N)nc(N)c2C1` (configuration not stated), for which the figures for the growth inhibition in experiment [1] and in experiment [4] were -2% (inactive) and 95% (active), respectively. The inhibition in experiment [2] is 70% (active); in experiment [3], -5% (inactive). Moreover, the result in experiment [5], in experiment [6], in experiment [7] and in experiment [8] was inactive.
With `O=c1cc(N2CCCNCC2)c(Cl)nn1Cc1ccc(NS(=O)(=O)c2ccc(Oc3ccccc3)cc2)cc1`, the growth inhibition was -4% (inactive) in experiment [1] and 98% (active) in experiment [4]. The inhibition in experiment [2] is 0% (inactive); in experiment [3] it was -2% (inactive). The outcome in experiment [5], in experiment [6], in experiment [7] and in experiment [8] was inactive.
Regarding `O=C(/C=C/c1ccc(Cl)c(Cl)c1)NCCCCCN1CCCN(C(=O)Nc2cccc(F)c2)CC1`, the growth inhibition was 4% (inactive) in experiment [1] and 97% (active) in experiment [4]. Moreover, the inhibition is 20% (inactive) in experiment [2] and -3% (inactive) in experiment [3]. Also, the result in experiment [5], in experiment [6], in experiment [7] and in experiment [8] was inactive.
On to `COc1ccc(-c2cc(C(=O)N[C@@H](CC3CCCCC3)C(=O)NCCN3CCCCC3)ccc2O)cc1`, for which the values for the growth inhibition in experiment [1] and in experiment [4] were 72% (active) and 98% (active), respectively. Further, the inhibition in experiment [2] was 3% (inactive); in experiment [3], 0% (inactive). Moreover, the result in experiment [5], in experiment [6], in experiment [7] and in experiment [8] was inactive.
Turning to `O=C(Nc1cccc(-c2ccc(-c3nc4ccc(F)cc4[nH]3)cc2)c1)c1cccnc1`, the results for the growth inhibition in experiment [1] and in experiment [4] were 92% (active) and 101% (active), respectively. The inhibition in experiment [2] was 27% (inactive); in experiment [3], -4% (inactive). In addition, the outcome in experiment [5], in experiment [6], in experiment [7] and in experiment [8] was inactive.
With `COc1ccccc1NC(=O)c1cc(C(=O)c2cc(Cl)ccc2O)cn(-c2ccccc2OC)c1=O`, the values for the growth inhibition in experiment [1] and in experiment [4] were 31% (inactive) and 92% (active), respectively. Moreover, the inhibition in experiment [2] was 9% (inactive); in experiment [3], 7% (inactive). Besides, the result in experiment [5], in experiment [6], in experiment [7] and in experiment [8] was inactive.
Consider `COc1ccc(CCn2c(=N)c(C(=O)NCc3cccnc3)cc3c(=O)n4cccc(C)c4nc32)cc1`, for which the growth inhibition in experiment [1] was 12% (inactive); in experiment [4], 92% (active). Besides, the figures for the inhibition in experiment [2] and in experiment [3] were 5% (inactive) and 0% (inactive), respectively. Moreover, the result in experiment [5], in experiment [6], in experiment [7] and in experiment [8] was inactive.
On to `CCCCSc1c(CNCCCCCCNCc2ccc3ccccc3c2SCCCC)ccc2ccccc12`, for which the growth inhibition in experiment [1] is 62% (active); in experiment [4], 93% (active). The inhibition is 99% (active) in experiment [2] and -9% (inactive) in experiment [3]. Also, the result in experiment [5], in experiment [6], in experiment [7] and in experiment [8] was inactive.
Consider `COc1ccc2ncc(F)c(C(O)CN3CCC(NCc4ccc5c(n4)NC(=O)CO5)CC3)c2c1` (configuration not stated), for which the growth inhibition in experiment [1] is 51% (active) and 88% (active); in experiment [4], 99% (active) and 100% (active). In addition, the inhibition in experiment [2] is 6% (inactive) and 51% (active); in experiment [3], 3% (inactive) and -2% (inactive). In addition, the outcome in experiment [5], in experiment [6], in experiment [7] and in experiment [8] was inactive.
Regarding `CC(=O)N/N=C/[C@H](CCc1ccccc1)NC(=O)[C@H](CC(C)C)NC(=O)c1ccc(OCCN2CCOCC2)cc1`, the growth inhibition was 87% (active) in experiment [1] and 96% (active) in experiment [4]. The figures for the inhibition in experiment [2] and in experiment [3] were 4% (inactive) and -9% (inactive), respectively. Also, the outcome in experiment [5], in experiment [6], in experiment [7] and in experiment [8] was inactive.
For the compound `CC(=O)Nc1ccc(OCCN(Cc2ccccc2C(F)(F)F)c2ccc(C#N)c(C(F)(F)F)c2)cc1`, the figures for the growth inhibition in experiment [1] and in experiment [4] were 81% (active) and 101% (active), respectively. The inhibition is 8% (inactive) in experiment [2] and 0% (inactive) in experiment [3]. For the same compound, the outcome in experiment [5], in experiment [6], in experiment [7] and in experiment [8] was inactive.
In the case of `O=C(NCCCCN1CCCC2c3ccc(O)cc3CCC21)c1ccc(-c2ccccc2)cc1` (configuration not stated), the growth inhibition was 25% (inactive) and 7% (inactive) in experiment [1]; 96% (active) in experiment [4]. The inhibition in experiment [2] was 32% (inactive) and 26% (inactive); in experiment [3], -8% (inactive) and 3% (inactive). Besides, the outcome in experiment [5], in experiment [6], in experiment [7] and in experiment [8] was inactive.
Take `COc1ccc(NC(=O)C2c3ccccc3C(=O)N(CC(C)C)C2c2cccs2)cc1OC` (configuration not stated): the results for the growth inhibition in experiment [1] and in experiment [4] were 98% (active) and 100% (active), respectively. Further, the inhibition in experiment [2] is 6% (inactive); in experiment [3], 3% (inactive). For the same compound, the result in experiment [5], in experiment [6], in experiment [7] and in experiment [8] was inactive.

The values are drawn from PubChem BioAssay.
